Tb PFK inh-1 = qHTS Assay to Find Inhibitors of T. brucei phosphofructokinase. ATP-dependent 6-phosphofructokinase (Trypanosoma brucei brucei), O15648. T. brucei PFK, ADP-Glo luminescence. Potency, µM (highest dose often 57.5 µM), inactives show at the highest dose activity, negative = inhibition, usual class: inhibitors. 0.17% of 330,000 active;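 further: potency means the concentration at half of the fitted maximal effect; 0% = uninhibited 1x PFK enzyme wells and -100% = no-enzyme wells; nearly all actives have a fitted effect of over 60% in size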
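Activity is normalized to no-enzyme wells (full inhibition) and 1.25 nM enzyme wells (no inhibition). Reaction: 0.5 mM F6P, 0.1 mM ATP, 45 min RT, ADP-Glo luminescence; concentration-response curves fitted and classed by quality.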
PI5P4K alpha inh = qHTS for Inhibitors of phosphatidylinositol 5-phosphate 4-kinase (PI5P4K); Phosphatidylinositol 5-phosphate 4-kinase type-2 alpha (Homo sapiens), P48426; PI5P4Kalpha enzyme, ADP-Glo luminescence, 60 min; active compounds read low; max response, %; 1.2% of 330,000 active; active means max response of -50% or lower; inconclusive means between -30% and -50%; inactive means -30% or higher; further: value at the top dose of about 77 µM; on the % scale 0 is the no-effect control and ±100 the full control effect
Target sequence (P48426 whole entry, looked up): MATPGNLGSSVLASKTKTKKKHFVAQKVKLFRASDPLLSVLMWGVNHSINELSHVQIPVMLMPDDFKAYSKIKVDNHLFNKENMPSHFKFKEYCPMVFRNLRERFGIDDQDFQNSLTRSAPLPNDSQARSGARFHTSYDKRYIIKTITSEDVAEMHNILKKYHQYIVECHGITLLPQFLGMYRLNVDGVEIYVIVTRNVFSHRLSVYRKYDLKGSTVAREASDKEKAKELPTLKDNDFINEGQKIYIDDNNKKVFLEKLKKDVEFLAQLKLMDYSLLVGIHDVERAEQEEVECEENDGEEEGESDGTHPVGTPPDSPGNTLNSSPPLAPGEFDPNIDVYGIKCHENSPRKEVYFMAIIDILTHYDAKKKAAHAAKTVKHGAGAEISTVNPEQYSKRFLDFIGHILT
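Reactions run in 0.038 M HEPES pH 7.4, 0.28 mM EGTA, 0.1% CHAPS and 5% DMSO, with PI5P4Kalpha, substrate, compound and 5 microM ATP final, one hour at room temperature. Readout is ADP-Glo luminescence.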
Tb PGK inh = qHTS Assay to Find Inhibitors of Phosphoglycerate Kinase; 0.043% of 380,000 active; Phosphoglycerate kinase, glycosomal (Trypanosoma brucei brucei), P07378; AID 602233, 2012; Potency, µM (series often up to 57.5 µM), inactives show top-dose activity change, negative = inhibition, actives largely listed as inhibitors; PGK/GAPDH coupled, Kinase-Glo luminescence, 60 min; further: potency means the concentration at half of the fitted maximal effect; on the % scale 0 is the no-effect control and ±100 the full control effect; nearly all actives have a fitted effect of over 60% in size
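Recombinant glycosomal PGK reaction used 1,3-bisphosphoglycerate generated in-well by GAPDH (100nM final) in 100mM TEA pH 7.6, 5mM MgCl2, 0.01% Tween-20. After 60 minutes at room temperature, ATP was read by Kinase-Glo Plus luminescence end-point.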
PI4K2A inh = qHTS for small molecular inhibitors of PI4K2A. activity change, negative = inhibition, % at 76.9 µM. purified PI4K2A, ADP-Glo luminescence, 1 h; active compounds read low. Phosphatidylinositol 4-kinase type 2-alpha (Homo sapiens), Q9BTU6. 0.13% of 420,000 active. AID 1346378, 2018; in the data active means activity change below about -50%; inconclusive means mostly about -30% to -49%;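 further: -100% = wells without enzyme as full effect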
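Compounds are screened against recombinant PI4K2A using PI as substrate and ATP, the latter dispensed at 300 microM. Reactions run one hour at ambient temperature before ADP-Glo detection; full inhibition defined by wells lacking enzyme.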
Pin1 inhibitor = qHTS Assay to Find Inhibitors of Pin1; Peptidyl-prolyl cis-trans isomerase NIMA-interacting 1 (Homo sapiens), Q13526; Pin1 FP peptide displacement, HiFluor488, 10 min; Potency, µM (titrated, usually from 115 µM), inactives show top-dose activity, negative = inhibition, most hits filed as inhibitors; 0.009% of 390,000 active; active means well fitted inhibition curve with a large enough effect in the polarisation, with a control signal flat, not every such curve was filed as active; inconclusive means small, poorly fitted or top-dose-only effect, or effect the other way, or a change in a side signal; inactive means no such curve, though single readings can be large or run the other way; the % refers to the polarisation; further: potency means the concentration at half of the fitted maximal effect; on the % scale 0 is the no-effect control and ±100 the full control effect
Target sequence (Q13526 whole entry, looked up): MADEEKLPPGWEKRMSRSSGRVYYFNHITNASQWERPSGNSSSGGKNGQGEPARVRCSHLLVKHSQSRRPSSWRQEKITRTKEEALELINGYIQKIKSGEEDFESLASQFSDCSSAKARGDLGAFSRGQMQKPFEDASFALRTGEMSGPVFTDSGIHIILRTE
TbPFK ATP = Tb PFK orthogonal confirmatory assay using ATP depletion (Kinase-Glo Plus) as an alternative measure of Tb PFK activity: Hit Validation. AID 504636, 2011. 47% of 1,100 active. Tb PFK enzyme, ATP depletion, Kinase-Glo Plus luminescence. Potency, µM (titrated, usually from 57.5 µM), inactives show at the top dose inhibition. shares compounds with Tb PFK inh-1; calls by dose curve; further: potency means the concentration at half of the fitted maximal effect; nearly all actives have a fitted effect of over 60% in size
Tb PFK inh-2 = Inhibitors of T. brucei phosphofructokinase: Hit Validation | 41% of 1,100 active | Potency, µM (series often up to 57.5 µM), without a hit: at the top dose activity change, negative = inhibition, usual class: inhibitors | shares compounds with Tb PFK inh-1 | AID 504637, 2011 | purified T. brucei PFK, ADP-Glo luminescence, 45 min;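 further: potency means the concentration at half of the fitted maximal effect; plate controls were full PFK enzyme control for no effect and no enzyme control for full effect; nearly all actives have a fitted effect of over 60% in size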
* hit, by the source's call; i = inactive; ? = inconclusive; . = not tested or not shown. This is one part of a sample in which hits are shown more often than they occur. Unless noted, the call rests on the fitted dose curve; in most records, active means well fitted curve in the direction sought with a large enough effect; inconclusive means small, poorly fitted or top-dose-only effect, or another doubt; inactive means no such curve, though single readings can be large; an effect the other way counts as inactive or inconclusive.

SMILES | Tb PFK inh-1 | PI5P4K alpha inh | Tb PGK inh | PI4K2A inh | Pin1 inhibitor | TbPFK ATP | Tb PFK inh-2
CCCn1c2ccccc2c2nnc(SCC(=O)Nc3cccc(C(C)=O)c3)nc21 | . | . | -1% | -1 | 35% | . | .
c1cc(SSc2ccncc2)ccn1 | 24µM* | -70* | -5% | -6 | 4% | 17µM* | ?
Cn1cc(P(=S)(c2ccccc2)c2ccccc2)c2ccccc21 | . | . | . | -4 | -2% | . | .
OCCCBr | . | . | . | i | . | . | .
O=c1c2ccccc2sn1-c1ccccc1 | 4.8µM* | -96* | -5% | -30 | -2% | ? | 7.6µM*
CCC(=NCC1CCCO1)c1c(O)n(Cc2ccccc2)c(=O)[nH]c1=O (stereo not drawn) | -2% | 6 | 1% | -1 | 5% | . | .
CC(=O)O[C@H]1CC[C@]2(C=O)C3CC[C@]4(C)[C@@H](C5=CC(=O)OC5)CC[C@]4(O)C3CC[C@]2(O)C1 (stereo partly drawn) | . | . | . | . | -10% | . | .
Clc1ccc(CN2C3=NCCCN3c3ccccc32)cc1Cl | 13µM* | 0 | ? | -5 | ? | 7.6µM* | 13µM*
CC(O)CNc1ccc([N+](=O)[O-])c2cccnc12 (stereo not drawn) | 0% | 3 | -1% | -3 | -1% | . | .
O=C(COc1ccccc1[N+](=O)[O-])N1CCN(CCc2ccncc2)CC1 | . | . | -8% | -2 | 3% | . | .
C=CCn1c(=O)[nH]c2cc(C(=O)N3CCN(c4ccc(C(C)=O)cc4)CC3)ccc2c1=O | ? | . | i | -28 | ? | ? | ?
Oc1ccc(N=Nc2ccccc2-c2nn[nH]n2)c(O)c1 | ? | -63* | . | -9 | ? | -29% | ?
Cc1cc(-c2ccc(C)c(S(=O)(=O)N3CCOc4ccc(Cl)cc43)c2)on1 | . | . | -1% | 3 | ? | . | .
Cc1cccnc1NC(=S)Nc1ccc(Cl)c(Cl)c1 | 13µM* | -11 | i | -1 | -1% | ? | ?
CC(=O)n1cc(C(C[N+](=O)[O-])SCCN)c2ccccc21 (stereo not drawn) | ? | . | 3% | 7 | 19% | -20% | ?
CCOC(=O)C1CCN(/C=C2/C(=O)NC(=O)N(c3cccc(C)c3C)C2=O)CC1 | -1% | 0 | -5% | 1 | 6% | . | .
N#Cc1ccccc1NC(=O)c1cccn(Cc2ccccc2)c1=O | . | . | -1% | -3 | 2% | . | .
CCN(CC)CCc1c[nH]c2ccccc12 | . | . | . | i | . | . | .
N=c1ccn(Cc2ccc(Cl)c(Cl)c2)cc1 | 1.7µM* | 2 | -7% | -2 | 4% | 2.4µM* | 5.4µM*
COc1ccc(N=C2S/C(=C\c3ccc(OCC(=O)O)cc3)C(=O)N2CCc2c[nH]c3ccccc23)cc1 | 1.1µM* | -57* | -16% | -1 | . | ? | ?
Cc1cc(C)c(NC(=S)NCC2CCN(C(C)c3ccccc3)C2)c(C)c1 (stereo not drawn) | ? | -10 | -8% | 4 | -3% | 7.6µM* | 15µM*
N#Cc1cccc(NC(=O)COC(=O)c2cccc(N3C(=O)c4ccccc4C3=O)c2)c1 | ? | -6 | -8% | -3 | 16% | ? | ?
COCCn1c(SCCN2CCOCC2)nc2c1c(=O)[nH]c(=O)n2C | ? | -15 | -4% | 8 | -4% | 21µM* | 34µM*

Bioassay records from PubChem BioAssay.
